Assay results reported in PubChem BioAssay (NCI).
Compounds without any hit were thinned out: in the full panel of roughly 83,000, 20% have a hit.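 Negative percent growth values reflect cell death: -40 means 40% of the cells present at the start died, and -100 means all died.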 Active and inactive are the calls of the source. The calls were made as follows: active = growth percent below 10; inactive = the rest.

Columns and labels:
Assay in all cases: NCI-60 one-dose screen, 48 h (100 = growth as untreated, 0 = no growth, -100 = all killed)
Settings in all cases: 10 µM
786-0 renal = test system: 786-0 renal
MALME-3M melanoma = test system: MALME-3M melanoma
UACC-257 melanoma = test system: UACC-257 melanoma
SN12C renal = test system: SN12C renal
TK-10 renal = test system: TK-10 renal
ACHN renal = test system: ACHN renal
CAKI-1 renal = test system: CAKI-1 renal
A498 renal = test system: A498 renal
RPMI-8226 leukemia = test system: RPMI-8226 leukemia
OVCAR-8 ovarian = test system: OVCAR-8 ovarian
OVCAR-5 ovarian = test system: OVCAR-5 ovarian
SK-OV-3 ovarian = test system: SK-OV-3 ovarian
IGROV1 ovarian = test system: IGROV1 ovarian
OVCAR-3 ovarian = test system: OVCAR-3 ovarian
NCI/ADR-RES ovarian = test system: NCI/ADR-RES ovarian
T-47D breast = test system: T-47D breast
BT-549 breast = test system: BT-549 breast
MDA-MB-435 melanoma = test system: MDA-MB-435 melanoma
MCF7 breast = test system: MCF7 breast
HCT-116 colon = test system: HCT-116 colon

| SMILES | growth (786-0 renal) | growth (MALME-3M melanoma) | growth (UACC-257 melanoma) | growth (SN12C renal) | growth (TK-10 renal) | growth (ACHN renal) | growth (CAKI-1 renal) | growth (A498 renal) | growth (RPMI-8226 leukemia) | growth (OVCAR-8 ovarian) | growth (OVCAR-5 ovarian) | growth (SK-OV-3 ovarian) | growth (IGROV1 ovarian) | growth (OVCAR-3 ovarian) | growth (NCI/ADR-RES ovarian) | growth (T-47D breast) | growth (BT-549 breast) | growth (MDA-MB-435 melanoma) | growth (MCF7 breast) | growth (HCT-116 colon) |
| --- | --- | --- | --- | --- | --- | --- | --- | --- | --- | --- | --- | --- | --- | --- | --- | --- | --- | --- | --- | --- |
| CC[C@]12C=CCN3CC[C@@]4(c5ccc(OC)cc5N(C)[C@H]4[C@@](O)(C(=O)OC)[C@@H]1OC(=O)CCCC[P+](C1CCCCC1)(C1CCCCC1)C1CCCCC1)[C@@H]32 | -36% (active) | -95.9% (active) | -82.1% (active) | -57.9% (active) | -64.1% (active) | 18.7% (inactive) | -24.1% (active) | -0.0449% (active) | -45% (active) | -6.33% (active) | 5.84% (active) | -22.3% (active) | -84.7% (active) | -60.3% (active) | 96.7% (inactive) | 3.83% (active) | -97.4% (active) | -90.5% (active) | -64.2% (active) | 4.69% (active) |
| O=C(/C=C/c1ccccc1)c1nc2ccccc2n1Cc1ccc(F)cc1 | -88.3% (active) | -28.3% (active) | -1.28% (active) | -5.26% (active) | -14.3% (active) | -55% (active) | 31.2% (inactive) | 106% (inactive) | -38% (active) | 4.71% (active) | -15.1% (active) | 64.9% (inactive) | -32.9% (active) | -47.5% (active) | -49.6% (active) | -15.9% (active) | -65% (active) | -29.3% (active) | -32.7% (active) | -87.4% (active) |
| CC[C@]12C=CCN3CC[C@@]4(c5ccc(OC)cc5N(C)[C@H]4[C@@](O)(C(=O)OC)[C@@H]1OC(=O)CCC[P+](c1ccc(F)cc1)(c1ccc(F)cc1)c1ccc(F)cc1)[C@@H]32 | 80.9% (inactive) | -32.6% (active) | -34.3% (active) | 16.6% (inactive) | 63.9% (inactive) | 101% (inactive) | 73.1% (inactive) | 101% (inactive) | 24.4% (inactive) | 28% (inactive) | 67% (inactive) | 54.7% (inactive) | -15% (active) | 21.1% (inactive) | 104% (inactive) | 10.4% (inactive) | -9.4% (active) | 6.69% (active) | 7.7% (active) | 32.2% (inactive) |
| CC[C@@]12CC(C(=O)OC)=C3Nc4cc5c(cc4[C@@]34CCN(C[C@H]3O[C@H]31)[C@@H]24)[C@@H]1[C@H](O5)[C@@H](O)[C@@]2(CC)CC(C(=O)OC)=C3Nc4cc(OC)ccc4[C@@]34CCN1[C@@H]24 | 22.2% (inactive) | 21% (inactive) | 54.3% (inactive) | 27.1% (inactive) | 16.2% (inactive) | 17.8% (inactive) | 12.9% (inactive) | -15.3% (active) | 0.732% (active) | 25.5% (inactive) | 34.3% (inactive) | 14.4% (inactive) | 2.51% (active) | 7.91% (active) | 1.32% (active) | 25.7% (inactive) | -16.9% (active) | 9.48% (active) | 2.22% (active) | -0.466% (active) |
| O=C(NCCCCC(c1ccc(F)cc1)c1ccc(F)cc1)Nc1ccc([N+](=O)[O-])c(C(F)(F)F)c1 | -15% (active) | -25.8% (active) | -15.7% (active) | 7.2% (active) | 10% (inactive) | -2.96% (active) | -3.31% (active) | -9.75% (active) | -39.3% (active) | 5.42% (active) | 11.8% (inactive) | -33% (active) | 15.4% (inactive) | 1.5% (active) | -4.02% (active) | -10.4% (active) | -28% (active) | -21.3% (active) | 1.44% (active) | -58.2% (active) |
| CC(=O)Oc1ccccc1C(=O)[Se]C(=NC(C)C)NC(C)C | -95.9% (active) | -43.5% (active) | -95.1% (active) | -78.7% (active) | -98.5% (active) | -80.8% (active) | -98.5% (active) | -24.8% (active) | -20% (active) | -86.3% (active) | -66.5% (active) | -95.6% (active) | -89.8% (active) | -93.7% (active) | -25.3% (active) | -45.6% (active) | -94.7% (active) | -94.1% (active) | -55% (active) | -82.4% (active) |
| CC(C)N=C([Se])NC(=O)c1ccccc1 | -93.6% (active) | -24.7% (active) | -36.2% (active) | -59.8% (active) | -71.2% (active) | -51.2% (active) | -80.7% (active) | -29.4% (active) | 0.145% (active) | -65.2% (active) | -55.9% (active) | -57.2% (active) | -54.5% (active) | -61% (active) | -11% (active) | -34.6% (active) | 40.6% (inactive) | 22.5% (inactive) | -29.1% (active) | 1.38% (active) |
